Compounds with a hit are over-represented: about 6.1% of the library has one in this group of screens.
D1 agonist – Allosteric Agonists of the Human D1 Dopamine Receptor: qHTS. D(1A) dopamine receptor (Homo sapiens), P21728. HEK293 T-REx D1 cells, calcium flux, agonist mode. AID 504660, 2011. activation, % at 2 µM. 360,000 compounds, 1% hits; in the data active means activation above about 30%; further: 0% is about no effect
Target sequence (P21728 whole entry, looked up): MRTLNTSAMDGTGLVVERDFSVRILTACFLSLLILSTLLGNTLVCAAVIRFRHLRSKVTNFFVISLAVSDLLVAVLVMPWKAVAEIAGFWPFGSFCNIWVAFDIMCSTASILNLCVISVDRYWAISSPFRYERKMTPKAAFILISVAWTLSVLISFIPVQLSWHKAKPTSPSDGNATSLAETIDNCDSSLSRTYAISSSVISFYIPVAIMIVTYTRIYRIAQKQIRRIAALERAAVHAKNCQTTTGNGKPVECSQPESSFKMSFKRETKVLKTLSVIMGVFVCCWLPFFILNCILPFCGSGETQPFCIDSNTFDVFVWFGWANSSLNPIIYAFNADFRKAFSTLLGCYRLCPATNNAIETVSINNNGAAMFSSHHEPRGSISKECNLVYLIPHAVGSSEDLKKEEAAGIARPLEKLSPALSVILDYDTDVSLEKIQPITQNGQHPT
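Tetracycline-induced HEK293 TREx D1 cells, force-coupled to calcium signalling, were dye-loaded with a no-wash calcium kit. Compound was pin-added after a 10 s baseline. Fluorescence was read kinetically at 1 cycle/s for 180 s, with calcium rises flagged as agonism.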
D1 antag – Antagonist of Human D 1 Dopamine Receptor: qHTS | D(1A) dopamine receptor (Homo sapiens), P21728 | HEK293 TREx D1 cells, calcium flux, dopamine EC80; active compounds read low | activity change, negative = inhibition, % at 10 µM | 360,000 compounds, 3.2% hits | AID 504652, 2011; in the data active means activity change below about -30%; further: on the % scale 0 is the no-effect control and ±100 the full control effect
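Tetracycline-induced HEK293 T-REx cells with force-coupled D1 receptor were loaded with a no-wash calcium dye. Compound was added after a 10 s baseline and read kinetically for 180 s; EC80 dopamine was then added and calcium flux followed another 180 s.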
D1 PAM – Potentiators of Human D1 Dopamine Receptor: qHTS. HEK293 TREx D1 cells, calcium flux, dopamine EC20 potentiation. potentiation, % at 10 µM. 360,000 compounds, 0.036% hits; in the data active means potentiation above about 30%; further: 0% is about no effect
DRD3 antagonist – qHTS of D3 Dopamine Receptor Antagonist: qHTS. 360,000 compounds, 2.5% hits. D3R cells, DiscoveRx beta-arrestin luminescence, antagonist mode; active compounds read low. max response, negative = inhibition, %. D(3) dopamine receptor (Homo sapiens), P35462. AID 652054, 2013; in the data active means max response below about -50%; inconclusive means no clear call, values can overlap the other calls; further: on the % scale 0 is the no-effect control and ±100 the full control effect
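Cells expressing the human receptor were seeded at 1500 cells/well, incubated overnight at 37 degrees C in 5% CO2, then exposed to library compounds with dopamine controls for 90 minutes at 37 degrees C before luminescent detection.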
D3 ag – qHTS of D3 Dopamine Receptor Agonist: qHTS; D(3) dopamine receptor (Homo sapiens), P35462; D3R DiscoveRx beta-arrestin cells, luminescence, 90 min; max activation, %; 410,000 compounds, 0.58% hits; AID 652048, 2013; in the data active means max activation above about 30%; further: 0% is about no effect
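Agonist mode: compounds and dopamine controls were applied to plated cells for 90 min at 37 degrees C after an overnight attachment at 1500 cells/well. Luminescent read-out followed 30 - 60 minutes at room temperature with DiscoveRx detection reagent.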
The depositor's hits bear a star; ? = inconclusive; · = no result shown.

SMILES | D1 agonist | D1 antag | D1 PAM | DRD3 antagonist | D3 ag
O=C(CSc1nnc(-c2ccco2)o1)NC(=O)C1COc2ccccc2O1 (stereo unspecified) | 2 | -14 | -6 | -55* | 3
CCc1nc2ccccc2c(C(=O)NCc2ccccc2)c1C | 1 | -49* | -3 | -3 | -4
CC(C)Oc1ccc(CCC(=O)NNC(=S)Nc2ccccc2)cc1 | 9 | -31* | -2 | ? | -8
COC(=O)c1scc(C)c1NC(=O)c1ccc(Cl)cc1 | 1 | -2 | -1 | -15 | -13
COc1cc(/C=C/c2nc(C#N)c(NC3CCCCC3)o2)cc(OC)c1OC | 1 | -3 | 0 | · | 9
Cc1[nH]n(-c2ccccc2)c(=O)c1N=Nc1cccc(C(=O)O)c1 | 1 | -37* | 3 | -12 | 5
CCOC(=O)c1cnc2cc(C(F)(F)F)ccc2c1Nc1ccc(F)cc1F | 1 | -8 | 4 | · | -8
C#CC(=O)N(c1ccc(OC)cc1OC)C(C(=O)NC1CCCC1)c1cccs1 (stereo unspecified) | 1 | -2 | -5 | -51* | -7
O=C(CN1C(=O)c2cccc3cccc1c23)Nc1cccc(F)c1 | 0 | -15 | -2 | · | 4
Cc1cc(C)c(OCCN(C)Cc2ccccc2)c(Br)c1 | 4 | -3 | -16 | -56* | -38
Cc1ccc(CSc2cn(CC(=O)N3CCCCCC3)c3ccccc23)cc1 | 2 | 1 | -3 | · | -10
CC(C)(C)n1nnnc1C(c1ccccc1)N1CCN(C/C=C/c2ccccc2)CC1 (stereo unspecified) | · | · | · | -57* | -10
O=C(NCc1ccccc1)C1Cc2c(-c3cccc(F)c3)ccnc2O1 (stereo unspecified) | · | · | · | -50* | -8
COc1cc(-c2noc(-c3cc4cccc(C)c4oc3=O)n2)cc(OC)c1OC | 1 | 5 | -4 | · | -21
CCCCN1C(=O)C(O)(CC(=O)c2ccc(C(C)(C)C)cc2)c2ccccc21 (stereo unspecified) | 28 | -49* | -5 | · | 3
CCOc1ccc(S(=O)(=O)NCCc2c(C)[nH]c3c(Cl)cccc23)cc1C | 0 | 4 | -5 | · | -10
CC1=C(C(N)=O)C(c2ccc(Br)cc2)n2nc(CCCO)nc2N1 (stereo unspecified) | 4 | 0 | -11 | 17 | 2
CN(C)C(=O)c1ccc(NC(=O)Cn2nnnc2-c2ccccc2F)cc1 | 2 | -3 | 0 | · | 6
CC(C)C(=O)N1c2ncnn2C2(CCCCC2)[C@@H]2CCCC[C@@H]21 | 4 | 3 | 1 | · | 6
O=C(CN1CCN(c2ccc([N+](=O)[O-])cc2)CC1)Nc1ccccn1 | 16 | -14 | -8 | -6 | 6
O=C1C=CC(=O)c2c(O)c(N3CCN(CCO)CC3)c(Cl)c(O)c21 | · | · | · | -121* | -25
CC(=O)N1CCCc2cc(S(=O)(=O)N3CCCC(C(=O)N4CCN(c5ccccc5F)CC4)C3)ccc21 (stereo unspecified) | 3 | -39* | -4 | · | 1
CC(=O)C1=C(c2ccc(Cl)c(Cl)c2)N(C(C)=O)n2cnnc2S1 | 1 | · | 2 | · | -22
COc1ccc(N(Cc2cccs2)C(=O)c2ccccc2C)cc1 | 4 | -36* | 1 | · | -22
COc1cc(Nc2nc3c(S(=O)(=O)c4ccc(C)c(C)c4)nnn3c3ccsc23)cc(OC)c1 | 1 | 3 | -4 | · | 3
SMILES | D1 agonist | D1 antag | D1 PAM | DRD3 antagonist | D3 ag
C/C(=N\NC(=O)c1ccco1)c1ccc(NC(=O)c2ccccc2)cc1 | 4 | -33* | -7 | 0 | -1
CC(C)(C)CC(C)(C)c1ccc(OCCO)cc1 | · | · | · | · | 7
CC1=C(c2ccc(C(C)C)cc2)S(=O)(=O)N=C1N1CCN(c2ccccc2F)CC1 | 1 | -5 | 4 | · | -13
CCn1cc([N+](=O)[O-])c(C(=O)N2CCN(C(=O)c3ccco3)CC2)n1 | 3 | 2 | -1 | 12 | 1
CC(C)(C)C(=O)C(Oc1ccc(Cl)cc1)n1ccnc1 (stereo unspecified) | · | · | · | · | -8
COc1ccc(C(C(=O)NC2CCCCC2)N(Cc2ccco2)C(=O)c2snc(C(N)=O)c2N)cc1 (stereo unspecified) | 4 | 11 | -5 | 18 | -24
O=C(CN1CCN(Cc2ccccc2Cl)C1=O)NCCc1ccc(Cl)cc1 | 3 | -33* | -1 | · | -2
C/C(=N\Nc1nc(-c2ccccn2)nc2ccccc12)c1ccc(F)cc1 | 3 | 13 | -3 | -4 | -5
O=C1[C@@H]2[C@H](Cc3ccc(O)cc3)N[C@]3(C(=O)Nc4ccccc43)[C@@H]2C(=O)N1c1ccc(F)cc1 | -1 | 15 | 5 | · | ·
CCN1CCc2nc3sc(C(=O)c4ccccc4)c(N)c3cc2C1 | 28 | -10 | -3 | · | -3
Cc1cc(/C=C2/C(=O)N(C)C(=S)N2C)ccc1N1CCCC1 | 127* | · | 8 | -17 | 8
COc1ccc(-n2cc(C(=O)N(C)c3cc(C)ccc3OC)c3ccccc3c2=O)cc1 | 7 | 0 | -2 | · | -25
O=C(NC(=S)Nc1cc(C(F)(F)F)ccc1Cl)c1ccccc1 | 2 | -8 | 1 | ? | -10
CN(C)CCCNc1oc(-c2ccc(Cl)cc2)nc1S(=O)(=O)c1ccccc1 | · | · | · | -73* | -29
CCOC(=O)C1=NOC2(C1)C(=O)Nc1ccc(OC(F)(F)F)cc12 (stereo unspecified) | · | · | · | -87* | -2
N#C/C(=C\c1ccc(N2CCOCC2)o1)C(=O)Nc1ccc(O)cc1 | 41* | -23 | 3 | ? | -16
Cc1nc(Nc2ccc(S(=O)(=O)N3CCCCC3C)cc2)c2nnn(Cc3ccccc3)c2n1 (stereo unspecified) | 3 | 36 | 4 | -59* | -5
COc1cc(C(=O)NCc2ccc(OCCN(C)C)cc2)cc(OC)c1OC | 1 | -8 | -5 | -95* | -86
Cc1ccc2c(c1)c1c(c(=O)n(-c3cccc(Cl)c3)c(=O)n1CC(=O)N1CCCC1)n2C | 1 | 8 | 0 | · | 8
O=C(COc1ccc2c(c1)CCC2)N1CCN(c2cccc(C(F)(F)F)c2)CC1 | 8 | -44* | -2 | -6 | 0
O=C(c1ccc(F)cc1)N1CCC(c2ccccc2)C1 (stereo unspecified) | 2 | -3 | -5 | -65* | -8
O=C(Nc1ccc2nc(SCC(=O)N3CCCc4ccccc43)sc2c1)c1ccccc1 | 7 | -9 | -1 | · | -8
COc1ccccc1N1CCN(C(=O)c2cc3c(-c4ccccc4F)nn(C)c3s2)CC1 | 6 | 15 | 2 | · | 56*
